Laboratory results from PubChem BioAssay (NCATS).
Several values for one entry are separate records, joined by “and”; a condition that tells them apart may be missing. Equal values may be shown once. Unmarked numbers belong to inactive results. Inconclusive results are not listed. Activity calls are given as the source filed them.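 How the source made its calls, unless noted: active means compounds whose dose series gives a full or clear partial fitted curve of increased nuclear translocation; inconclusive means weak partial curve or effect only at the top dose; inactive means no dose-dependent translocation response.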

Key:
[1] = molecular target: Glucocorticoid receptor (Homo sapiens) (UniProt P04150); assay: GR-GFP Redistribution (AID 450); conditions: U2OS GR-GFP nuclear translocation, laser cytometry, 2 h; further: potency means the concentration at half of the fitted maximal effect
[2] = molecular target: Glucocorticoid receptor (Homo sapiens) (UniProt P04150); assay: GR-EFC Redistribution (AID 451; calls by dose curve; further: potency means the concentration at half of the fitted maximal effect); conditions: CHO-K1 GR-EFC translocation, beta-gal luminescence, 2 h
Outline: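 Translocation of GR-ED fusion to nuclear EA restores b-gal, read by luminescence after 1 h room-temperature detection. Engineered CHO-K1 biosensor cells, 1,000/well, exposed 2 h at 37 C to titrations up to 46 uM final.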

[3] = molecular target: Mitogen-activated protein kinase 10 (Mus musculus) (UniProt Q61831); assay: JNK3 AlphaScreen Assay (AID 530; active means well fitted curve in either direction with a large enough effect, not every such curve was filed as active;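 further: kinase came from lysate of stimulated human HepG2 cells; signal reports phosphorylation of biotinylated GST-cJun 1-79 at Ser73 with 10 µM ATP; on the % scale 0 is the no-effect control and ±100 the full control effect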); conditions: JNK3 lysate, c-Jun phosphorylation; series mostly up to 25.6 µM
Outline: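 Kinase buffer: 20 mM Tris-HCl pH 7.6, 10 mM MgCl2, 1 mM DTT, 0.1 mM Na3VO4, 0.01% Tween-20; ATP 10 uM. Substrate biotin-GST-cJun(1-79), enzyme from activated HepG2 lysates. Detection by Ser73 phospho-antibody AlphaScreen.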

[4] = molecular target: 3',5'-cyclic-AMP phosphodiesterase 4B (Homo sapiens) (UniProt Q07343); assay: qHTS Assay for Inhibitors of PDE-IV (AID 607; active means well fitted activation curve with a large enough effect in the main read-out, with a control signal flat, not every such curve was filed as active; further: % of control where 0% means no effect); conditions: HEK293 ACTOne CNG channel cells, membrane potential fluorescence; series mostly up to 22.9 µM
Outline: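 Live HEK293 cells with a modified cyclic nucleotide-gated (CNG) channel report intracellular cAMP via membrane-potential dye fluorescence (ex 535/em 590 nm). Endogenous PDE-IV was targeted. Compounds were tested at up to 22.9 uM final; RO 20-1724 100 uM served as control.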

[5] = Cell Viability - N2a (AID 540; active means well fitted curve in the direction sought with a large enough effect; an effect the other way counts as inactive or inconclusive; further: potency means the concentration at half of the fitted maximal effect; nearly all actives have a fitted effect of over 45% in size); conditions: N2a mouse neuroblastoma cell viability; activity change, negative = cytotoxicity: at 92.2 µM (top of the series)
Outline: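 N2a mouse neuroblastoma, 1500 cells/well, 5 hr settle; compound 40 hr, 37 °C; CellTiter-Glo 20 min RT; luminescence; Hill-fit AC50.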

[6] = Cell Viability - H-4-II-E (AID 543; active means well fitted curve in the direction sought with a large enough effect; an effect the other way counts as inactive or inconclusive; further: potency means the concentration at half of the fitted maximal effect; nearly all actives have a fitted effect of over 35% in size); conditions: H-4-II-E rat hepatoma viability; series mostly up to 92.2 µM
Outline: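 qHTS, rat hepatoma H-4-II-E, 1500 cells/well; 40 hr compound exposure, 37 °C; CellTiter-Glo ATP luminescence after 20 min RT; AC50 by standard Hill fit.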

[7] = Cell Viability - SH-SY5Y (AID 544; active means well fitted curve in the direction sought with a large enough effect; an effect the other way counts as inactive or inconclusive; further: nearly all actives have a fitted effect of over 55% in size; further: potency means the concentration at half of the fitted maximal effect); conditions: SH-SY5Y neuroblastoma cell viability; viability change, negative = cytotoxic: at 92.2 µM (top of the series)
Outline: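 SH-SY5Y, 1500 cells/well, 5 hr pre-incubation 37 °C; cpd 40 hr 37 °C; CellTiter-Glo 20 min RT; luminescence (ATP) read. qHTS concentration-response, Hill fit → AC50. Tamoxifen, doxorubicin as positive controls.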

[8] = Cell Viability - Renal Proximal Tubule (AID 545; active means well fitted curve in the direction sought with a large enough effect; an effect the other way counts as inactive or inconclusive; further: potency means the concentration at half of the fitted maximal effect; nearly all actives have a fitted effect of over 40% in size); conditions: renal proximal tubule cells viability, primary cells of rat origin; activity change, negative = cytotoxicity: at 91.7 µM (top of the series)
Outline: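 In this qHTS format, normal rat kidney-derived proximal tubule cells in complete culture medium receive compound titrations, then sit 40 hours at 37 °C before luciferase-based ATP quantitation; potency is reported as AC50 from concentration-response curves.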

[9] = Cellular Toxicity (caspase-3) Jurkat (AID 655; active means well fitted curve in the direction sought with a large enough effect; an effect the other way counts as inactive or inconclusive;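 further: potency means the concentration at half of the fitted maximal effect; cells exposed to compound for 16 h at 37 °C before reading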); conditions: Jurkat caspase-3 activation, luminescence; series mostly up to 92.2 µM
Outline: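 qHTS in human Jurkat T-cell leukemia line: 16 hr compound treatment at 37 °C, caspase-3/7 activity measured by Caspase-Glo luminescence. AC50 derived from Hill equation.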

[10] = Cellular Toxicity (caspase-3) HUV-EC-C (AID 656; active means well fitted curve in the direction sought with a large enough effect; an effect the other way counts as inactive or inconclusive); conditions: HUV-EC-C cells, caspase-3 activation (apoptosis), vehicle = 0, 100 µM tamoxifen = 100%; series mostly up to 92.2 µM
Outline: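 Concentration-dependent caspase 3/7 induction was assessed in HUV-EC-C cells exposed for 16 hours. Data scaled between DMSO and tamoxifen (100 uM) controls.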

[11] = Cellular Toxicity (caspase-3) MRC-5 (AID 659; active means well fitted curve in the direction sought with a large enough effect; an effect the other way counts as inactive or inconclusive; further: potency means the concentration at half of the fitted maximal effect;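 on caspase-3 activation: 0% = DMSO basal and 100% = 10 µM staurosporine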); conditions: MRC-5 cells, luminescence; Potency: caspase-3 activation; series mostly up to 91.7 µM
Outline: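 Luminescent Caspase-Glo 3/7 read-out (1 h, room temperature) after a 16 h, 37 °C compound exposure of MRC-5 lung fibroblasts at 1500 cells/well. Concentration-response AC50 from Hill equation; 0% DMSO, 100% 10 uM staurosporine.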

[12] = Cellular Toxicity (caspase-3) SK-N-SH (AID 661; active means well fitted curve in the direction sought with a large enough effect; an effect the other way counts as inactive or inconclusive; further: potency means the concentration at half of the fitted maximal effect;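 on caspase-3 activation: 0% = DMSO basal and 100% = 10 µM staurosporine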); conditions: SK-N-SH caspase-3 activation, qHTS; series mostly up to 91.7 µM
Outline: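 Luminescent Caspase-Glo 3/7 read-out after 16 hr compound exposure of SK-N-SH neuroblastoma cells at 37 °C. Signal increase normalized to DMSO (basal) and 10 uM staurosporine (100%); AC50 from Hill equation fits of qHTS concentration-response data.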

[13] = Cellular Toxicity (caspase-3) H-4-II-E (AID 663; active means well fitted curve in the direction sought with a large enough effect; an effect the other way counts as inactive or inconclusive; further: potency means the concentration at half of the fitted maximal effect;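 on caspase-3 activation: cells exposed to compound for 16 hr before readout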); conditions: H-4-II-E rat hepatoma; Potency: caspase-3 activation; series mostly up to 92.2 µM
Outline: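 Caspase 3/7 activation measured by luminescent aminoluciferin substrate cleavage after 16 hr compound treatment of H-4-II-E cells in complete medium. Increase normalized between DMSO (basal) and 100 uM tamoxifen (100%); Hill-equation AC50 from concentration-response.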

[14] = Cell Viability - NIH 3T3 (AID 541; active means well fitted curve in the direction sought with a large enough effect; an effect the other way counts as inactive or inconclusive; further: potency means the concentration at half of the fitted maximal effect; nearly all actives have a fitted effect of over 25% in size); conditions: NIH 3T3 cell viability, qHTS; activity change, negative = cytotoxicity: at 92.2 µM (top of the series)
Outline: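 qHTS format; 40 hr compound exposure, 37 °C; CellTiter-Glo luminescence (cellular ATP) read-out after 20 min at RT. Decrease in ATP = cytotoxicity; AC50 from standard Hill fit.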

[15] = Cell Viability - HUV-EC-C (AID 542; active means well fitted curve in the direction sought with a large enough effect; an effect the other way counts as inactive or inconclusive; further: potency means the concentration at half of the fitted maximal effect; nearly all actives have a fitted effect of over 35% in size); conditions: HUV-EC-C endothelial cell viability, qHTS; series mostly up to 92.2 µM
Outline: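 Luminescent ATP read-out (CellTiter-Glo, 20 min room temperature) after 40 hr compound treatment of HUV-EC-C cells at 37 °C. Concentration-response data fitted with the standard Hill equation to give AC50; tamoxifen and doxorubicin served as positive controls.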

[16] = Cellular Toxicity (caspase-3) HepG2 (AID 654; active means well fitted curve in the direction sought with a large enough effect; an effect the other way counts as inactive or inconclusive;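 further: cells exposed to compound for 16 hours before reading; 0% = DMSO alone and 100% = caspase signal from 100 µM tamoxifen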); conditions: HepG2 caspase-3 activation, luminescence; series mostly up to 92.2 µM
Outline: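 Luminescent Caspase-Glo 3/7 readout after 16 hr compound exposure of human hepatocellular carcinoma HepG2 cells at 37 °C; qHTS concentration-response, normalized DMSO = 0%, 100 uM tamoxifen = 100%; AC50 by standard Hill equation.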

[17] = Cellular Toxicity (caspase-3) SHSY5Y (AID 657; active means well fitted curve in the direction sought with a large enough effect; an effect the other way counts as inactive or inconclusive;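 further: cells exposed to compound for 16 hours at 37 °C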); conditions: SH-SY5Y caspase-3 activation; series mostly up to 91.7 µM
Outline: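 Readout: caspase-cleaved peptide-aminoluciferin substrate driving luciferase light in SH-SY5Y neuroblastoma cells after 16 h treatment. Response normalized to DMSO and 10 uM staurosporine controls.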

[18] = Cellular Toxicity (caspase-3) BJ (AID 658; active means well fitted curve in the direction sought with a large enough effect; an effect the other way counts as inactive or inconclusive;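 further: 0% = DMSO basal and 100% = 10 µM staurosporine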); conditions: BJ fibroblasts, luminescence, normalized: DMSO 0%, staurosporine 100%; series mostly up to 91.7 µM
Outline: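 Caspase-Glo 3/7 luminescence, read 1 hr after reagent at room temperature, in normal BJ fibroblasts exposed 16 hours at 37 °C. AC50 values from Hill-equation concentration-response, scaled between DMSO basal and 10 uM staurosporine as 100%.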

[19] = Cellular Toxicity (caspase-3) Mesangial (AID 660; active means well fitted curve in the direction sought with a large enough effect; an effect the other way counts as inactive or inconclusive;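 further: combined caspase 3 and 7 activity read by Caspase-Glo luminescence; cells exposed to compound for 16 h before the caspase read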); conditions: mesangial cells, normalized: DMSO 0%, 100 µM tamoxifen 100%; series mostly up to 91.7 µM
Outline: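 Luminescent Caspase-Glo 3/7 readout (aminoluciferin substrate cleavage, 20 min RT) after 16 h compound exposure at 37 °C of normal human mesangial cells. Signal increase normalized between DMSO basal and 100 uM tamoxifen; Hill-equation AC50.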

Chain of Glucocorticoid receptor (Homo sapiens) (P04150 whole entry, looked up, the tested form may be a part): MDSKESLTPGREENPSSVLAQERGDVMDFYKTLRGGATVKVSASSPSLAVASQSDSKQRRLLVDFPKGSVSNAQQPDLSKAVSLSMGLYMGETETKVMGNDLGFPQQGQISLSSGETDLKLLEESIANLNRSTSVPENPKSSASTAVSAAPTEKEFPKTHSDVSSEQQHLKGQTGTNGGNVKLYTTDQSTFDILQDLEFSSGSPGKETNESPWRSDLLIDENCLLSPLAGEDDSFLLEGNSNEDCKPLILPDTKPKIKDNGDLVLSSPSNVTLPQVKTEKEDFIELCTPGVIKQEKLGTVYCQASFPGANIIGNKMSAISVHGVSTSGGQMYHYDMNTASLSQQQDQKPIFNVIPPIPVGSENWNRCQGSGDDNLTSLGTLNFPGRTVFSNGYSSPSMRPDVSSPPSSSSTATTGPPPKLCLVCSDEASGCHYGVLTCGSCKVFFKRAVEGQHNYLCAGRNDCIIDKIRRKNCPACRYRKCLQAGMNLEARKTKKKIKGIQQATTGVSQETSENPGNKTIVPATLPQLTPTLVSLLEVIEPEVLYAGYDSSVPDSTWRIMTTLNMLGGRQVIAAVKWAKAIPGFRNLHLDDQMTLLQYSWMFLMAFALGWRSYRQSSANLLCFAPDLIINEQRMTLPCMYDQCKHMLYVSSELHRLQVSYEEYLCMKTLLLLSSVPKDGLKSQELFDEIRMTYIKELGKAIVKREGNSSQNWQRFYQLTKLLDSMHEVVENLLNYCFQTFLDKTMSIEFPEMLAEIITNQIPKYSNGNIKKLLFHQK
Chain of 3',5'-cyclic-AMP phosphodiesterase 4B (Homo sapiens) (Q07343 whole entry, looked up): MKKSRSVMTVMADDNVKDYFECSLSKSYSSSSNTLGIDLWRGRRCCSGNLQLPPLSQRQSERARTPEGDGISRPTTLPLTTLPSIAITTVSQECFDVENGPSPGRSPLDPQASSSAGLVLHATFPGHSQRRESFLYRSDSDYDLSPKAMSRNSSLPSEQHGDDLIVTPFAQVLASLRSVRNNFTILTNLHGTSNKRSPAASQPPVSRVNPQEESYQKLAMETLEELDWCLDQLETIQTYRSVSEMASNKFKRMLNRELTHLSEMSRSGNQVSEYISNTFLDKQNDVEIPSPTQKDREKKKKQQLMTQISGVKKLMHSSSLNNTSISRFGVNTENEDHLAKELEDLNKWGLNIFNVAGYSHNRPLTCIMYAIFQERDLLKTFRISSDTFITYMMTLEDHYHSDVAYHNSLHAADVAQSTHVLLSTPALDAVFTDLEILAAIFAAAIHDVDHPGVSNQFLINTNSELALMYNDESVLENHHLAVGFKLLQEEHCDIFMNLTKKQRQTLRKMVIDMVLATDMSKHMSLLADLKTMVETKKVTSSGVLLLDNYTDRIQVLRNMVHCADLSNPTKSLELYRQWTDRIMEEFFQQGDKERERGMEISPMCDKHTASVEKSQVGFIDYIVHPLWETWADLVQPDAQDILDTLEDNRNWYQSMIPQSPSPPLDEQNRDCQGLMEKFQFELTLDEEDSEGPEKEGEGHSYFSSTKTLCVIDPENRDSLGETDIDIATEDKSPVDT

Cc1c(N(C)CS(=O)(=O)O)c(=O)n(-c2ccccc2)n1C
Potency [1]: > 20.6 µM | Potency [2]: > 20.6 µM | outcome [3]: inactive | outcome [4]: inactive

COc1cccc2c1C(=O)c1c(O)c3c(c(O)c1C2=O)C[C@@](O)(C(C)=O)C[C@@H]3O[C@H]1C[C@H](N)[C@H](O)[C@H](C)O1
Potency [1]: > 46 µM and > 20.6 µM | Potency [2]: > 46 µM | Potency [5]: 0.251 µM (active) | Potency [6]: 3.16 µM (active) | Potency [7]: 0.00794 µM (active) | Potency [8]: 3.98 µM (active) | outcome [4]: inactive | Potency [9]: 0.00501 µM (active) | outcome [10]: inactive | Potency [11]: 31.6 µM (active) | Potency [12]: 0.126 µM (active) | Potency [13]: 12.6 µM (active)

NCCc1ccn[nH]1
Potency [1]: > 20.6 µM | Potency [2]: > 20.6 µM | outcome [3]: inactive | outcome [4]: inactive

CN(C)CC/C=C1\c2ccccc2Sc2ccc(Cl)cc21
Potency [1]: > 20.6 µM and > 46 µM | Potency [2]: > 20.6 µM and > 9.22 µM | outcome [3]: inactive | outcome [4]: inactive

CC(=O)c1ccc2c(c1)N(CCCN1CCC(CCO)CC1)c1ccccc1S2
Potency [1]: > 20.6 µM | Potency [2]: > 20.6 µM | outcome [3]: inactive | outcome [4]: inactive

Nc1cc(Cl)c(NC2=NCCN2)c(Cl)c1
Potency [1]: > 46 µM | Potency [2]: > 46 µM | outcome [3]: inactive | outcome [4]: inactive

CN1CCN(C(c2ccccc2)c2ccccc2)CC1
Potency [1]: > 20.6 µM | Potency [2]: > 20.6 µM | outcome [3]: inactive | outcome [4]: inactive

Cc1ccnc(NS(=O)(=O)c2ccc(N)cc2)n1
Potency [1]: > 20.6 µM | Potency [2]: > 20.6 µM | outcome [3]: inactive | outcome [4]: inactive

C[C@@H]1C(=O)NC2=Nc3cccc(Cl)c3CN21
Potency [1]: > 46 µM | Potency [2]: > 46 µM | outcome [4]: inactive

CN1CCN(CCCN2c3ccccc3Sc3ccc(S(=O)(=O)N(C)C)cc32)CC1
Potency [1]: > 20.6 µM | Potency [2]: > 20.6 µM | outcome [3]: inactive | outcome [4]: inactive

O=C(OCCOCCO)c1ccccc1Nc1cccc(C(F)(F)F)c1
Potency [1]: > 20.6 µM | Potency [2]: > 20.6 µM | outcome [3]: inactive | outcome [4]: inactive

CN1CCC(=C2c3ccccc3Sc3ccccc32)CC1
Potency [1]: > 20.6 µM | Potency [2]: > 20.6 µM | outcome [3]: inactive | outcome [4]: inactive

CC(C)COC(=O)OCN1C(=O)CN(CCN2CC(=O)N(COC(=O)OCC(C)C)C(=O)C2)CC1=O
Potency [1]: > 46 µM | Potency [2]: > 46 µM | outcome [3]: inactive | outcome [4]: inactive

Nc1nc2ncc(CNc3ccc(C(=O)N[C@@H](CCC(=O)O)C(=O)O)cc3)nc2c(=O)[nH]1
Potency [1]: > 20.6 µM | Potency [2]: > 20.6 µM | outcome [3]: inactive | outcome [4]: inactive

C[C@H](O)C(=O)Nc1c(I)c(C(=O)NC(CO)CO)c(I)c(C(=O)NC(CO)CO)c1I
Potency [1]: > 20.6 µM | Potency [2]: > 20.6 µM | outcome [3]: inactive | outcome [4]: inactive

Oc1cc(O)c2c(c1)O[C@H](c1ccc(O)c(O)c1)[C@H](O)C2
Potency [1]: > 46 µM and > 20.6 µM | Potency [2]: > 46 µM and > 20.6 µM | outcome [3]: inactive | outcome [4]: inactive

COc1cc(NS(C)(=O)=O)ccc1Nc1c2ccccc2nc2ccccc12
Potency [1]: > 46 µM | Potency [2]: > 46 µM | outcome [4]: inactive

CC(C)N=C(N)/N=C(\N)Nc1ccc(Cl)cc1
Potency [1]: > 20.6 µM | Potency [2]: > 20.6 µM | outcome [3]: inactive | outcome [4]: inactive

CCOC(=O)n1ccn(C)c1=S
Potency [1]: > 20.6 µM | Potency [2]: > 20.6 µM | outcome [3]: inactive | outcome [4]: inactive

C[N+]1(CCCCC[N+]2(C)CCCC2)CCCC1
Potency [1]: > 46 µM and > 20.6 µM | Potency [2]: > 46 µM and > 20.6 µM | outcome [3]: inactive | outcome [4]: inactive

O=C1c2ccccc2C(=O)C1c1ccccc1
Potency [1]: > 20.6 µM | Potency [2]: > 20.6 µM | outcome [3]: inactive | outcome [4]: inactive

CC(C)(C(=O)c1cccnc1)c1cccnc1
Potency [1]: > 20.6 µM | Potency [2]: > 20.6 µM | outcome [3]: inactive | outcome [4]: inactive

N[C@@H](Cc1cnc[nH]1)C(=O)O
Potency [1]: > 46 µM | Potency [2]: > 46 µM | outcome [4]: inactive

CC(C)(Oc1ccc(Cl)cc1)C(=O)O
Potency [1]: > 20.6 µM and > 46 µM | Potency [2]: > 20.6 µM and > 46 µM | outcome [3]: inactive | outcome [4]: inactive

O=C(CCCN1CCC(O)(c2ccc(Br)cc2)CC1)c1ccc(F)cc1
Potency [1]: > 20.6 µM | Potency [2]: > 20.6 µM | outcome [3]: inactive | outcome [4]: inactive

CCN(CC)C(=O)N1CCN(C)CC1
Potency [1]: > 20.6 µM | Potency [2]: > 20.6 µM | outcome [3]: inactive | outcome [4]: inactive

C[C@H]1[C@H](NC(=O)/C(=N/OC(C)(C)C(=O)O)c2csc(N)n2)C(=O)N1S(=O)(=O)O (stereo in doubt)
Potency [1]: > 20.6 µM | Potency [2]: > 20.6 µM | outcome [3]: inactive | outcome [4]: inactive

C[C@@H](CN(C)C)CN1c2ccccc2Sc2ccccc21
Potency [1]: > 20.6 µM | Potency [2]: > 20.6 µM | outcome [3]: inactive | outcome [4]: inactive

CNCCC=C1c2ccccc2CCc2ccccc21
Potency [1]: > 46 µM and > 20.6 µM | Potency [2]: > 46 µM and > 20.6 µM and > 9.22 µM | outcome [3]: inactive | outcome [4]: inactive

Oc1c(I)cc(Cl)c2cccnc12
Potency [1]: > 20.6 µM | Potency [2]: > 20.6 µM | Potency [5]: 31.6 µM (active) | Potency [14]: 5.01 µM (active) | Potency [15]: 31.6 µM (active) | Potency [6]: 50.1 µM (active) | viability change, negative = cytotoxic [7]: -84.2% (active) | Potency [16]: inactive | outcome [10]: inactive | Potency [17]: inactive | outcome [18]: inactive | Potency [11]: inactive | outcome [19]: inactive | Potency [12]: inactive | Potency [13]: inactive
